Experimental findings from PubChem BioAssay (NCI) are described below.

What all share (experiment): NCI-60 one-dose screen, 48 h (100 = growth as untreated, 0 = no growth, -100 = all killed)
For one test, the system named is SK-MEL-2 melanoma. Particulars: 10 µM.
A further test concerns EKVX NSCLC. The settings on record: 10 µM.
Another test concerns SN12C renal. The settings on record: 10 µM.
For a further test, the system named is UO-31 renal. The settings on record: 10 µM.
A further test deals with TK-10 renal. The settings on record: 10 µM unless noted.
The subject of the next test is ACHN renal. Particulars: 10 µM.
The next test deals with CAKI-1 renal. Particulars: 10 µM.
A further test has as its system A498 renal. Particulars: 10 µM.
Another test has as its system CCRF-CEM leukemia. Particulars: 10 µM.
The test system of the next test is MOLT-4 leukemia. The settings on record: 10 µM.
In another test the test system is SR leukemia. The settings on record: 10 µM.
For a further test, the system named is RPMI-8226 leukemia. The settings on record: 10 µM.
The subject of a further test is OVCAR-8 ovarian. The settings on record: 10 µM.
A further test has as its system OVCAR-5 ovarian. The settings on record: 10 µM.
For a further test, the system named is OVCAR-4 ovarian. Particulars: 10 µM.
For another test, the system named is SK-OV-3 ovarian. Particulars: 10 µM.
Another test deals with IGROV1 ovarian. Particulars: 10 µM.
For another test, the system named is OVCAR-3 ovarian. Particulars: 10 µM.
The subject of another test is HS 578T breast. Particulars: 10 µM.
Another test deals with NCI/ADR-RES ovarian. Particulars: 10 µM.

About 83,000 compounds went through this panel and 20% of them were active in at least one assay; those are over-represented in the sample as a whole.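 48-hour exposure, single concentration, 96-well plates; percent growth endpoint where 0 means no net growth. Active: below 10.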 Values without a mark were called inactive. The source made the active and inactive calls.

As for `Cc1cc(N2CCC(N3CCCC3)CC2)nc(/N=C(\N)Nc2ccc(Cl)c(Cl)c2)n1`, the growth was -71.7% (active) in the test on SK-MEL-2 melanoma; 2.57% (active) in the test with EKVX NSCLC; 93.7% in the test on SN12C renal; -97.4% (active) in the test with UO-31 renal; -86.3% (active) in the test with TK-10 renal; -27.8% (active) in the test with ACHN renal. The growth in the test on CAKI-1 renal is -40.6% (active); in the test with A498 renal it was 45.7%; in the test with CCRF-CEM leukemia it was -11.8% (active); in the test on MOLT-4 leukemia, -19.8% (active); with SR leukemia, -54.3% (active); with RPMI-8226 leukemia it was -36.7% (active). Also, the growth with OVCAR-8 ovarian was -9.16% (active); with OVCAR-5 ovarian, 19%; in the test with OVCAR-4 ovarian it was -13.2% (active); in the test with SK-OV-3 ovarian, 88.3%; in the test on IGROV1 ovarian, 12.3%; in the test on OVCAR-3 ovarian it was 69.7%. For the same compound, the growth in the test with HS 578T breast is -25.8% (active); in the test on NCI/ADR-RES ovarian, 30.3%.
Consider `O=C(O)C(O)c1ccccc1` (stereo not given), for which the growth is 104% in the test with SK-MEL-2 melanoma; 99.9% in the test on EKVX NSCLC; 106% in the test on SN12C renal; 84.5% with UO-31 renal; 103% in the test on TK-10 renal; 103% with ACHN renal. Moreover, the growth is 96.8% in the test with CAKI-1 renal; 93.9% in the test with A498 renal; 106% in the test with CCRF-CEM leukemia; 102% in the test on MOLT-4 leukemia; 94.7% with SR leukemia; 113% in the test with RPMI-8226 leukemia. For the same compound, the growth in the test on OVCAR-8 ovarian is 105%; with OVCAR-5 ovarian, 103%; with OVCAR-4 ovarian, 98.6%; in the test on SK-OV-3 ovarian it was 109%; in the test on IGROV1 ovarian, 107%; in the test on OVCAR-3 ovarian it was 112%. In addition, the growth is 110% with HS 578T breast and 105% in the test with NCI/ADR-RES ovarian.
Turning to `Nc1ccc(N=Nc2ccc(S(=O)(=O)O)cc2)c2ccccc12`, the growth is 102% in the test on SK-MEL-2 melanoma; 89.7% in the test with EKVX NSCLC; 104% in the test with SN12C renal; 65.2% in the test on UO-31 renal; 140% in the test on TK-10 renal; 99.2% in the test with ACHN renal. The growth was 91.5% with CAKI-1 renal; 126% with A498 renal; 102% with CCRF-CEM leukemia; 88.9% in the test with MOLT-4 leukemia; 96.9% with SR leukemia; 98% in the test with RPMI-8226 leukemia. In addition, the growth in the test on OVCAR-8 ovarian is 103%; in the test on OVCAR-5 ovarian, 106%; in the test on OVCAR-4 ovarian it was 103%; in the test with SK-OV-3 ovarian it was 72.2%; with IGROV1 ovarian, 94.1%; in the test with OVCAR-3 ovarian it was 99%. In addition, the growth in the test on HS 578T breast is 96.6%; with NCI/ADR-RES ovarian, 97.3%.
On to `Nc1ccccc1C(=O)Nc1ccc(Cl)cc1Cl`, for which the growth is 112% in the test on SK-MEL-2 melanoma; 99.5% in the test on EKVX NSCLC; 103% with SN12C renal; 52.4% in the test with UO-31 renal; 118% in the test on TK-10 renal; 94% with ACHN renal. Moreover, the growth with CAKI-1 renal was 69.1%; in the test on A498 renal, 107%; in the test with CCRF-CEM leukemia, 90.3%; with MOLT-4 leukemia it was 77.7%; in the test on SR leukemia, 50%; with RPMI-8226 leukemia, 63.9%. Further, the growth in the test with OVCAR-8 ovarian was 83.1%; in the test with OVCAR-5 ovarian it was 100%; with OVCAR-4 ovarian it was 87.5%; in the test on SK-OV-3 ovarian it was 99.2%; with IGROV1 ovarian, 35.9%; in the test with OVCAR-3 ovarian, 93.7%. Moreover, the growth in the test on HS 578T breast is 87.4%; in the test on NCI/ADR-RES ovarian it was 90.7%.
Regarding `C1CNC(C2=NCCN2)=N1`, the growth with SK-MEL-2 melanoma is 116%; in the test on EKVX NSCLC it was 103%; in the test on SN12C renal, 102%; in the test on UO-31 renal, 90.2%; in the test with TK-10 renal, 103%; with ACHN renal, 109%. Also, the growth in the test on CAKI-1 renal is 99.2%; in the test with A498 renal, 108%; in the test with CCRF-CEM leukemia, 109%; with MOLT-4 leukemia, 96.4%; in the test on SR leukemia, 96.1%; in the test on RPMI-8226 leukemia, 109%. Besides, the growth in the test with OVCAR-8 ovarian was 102%; with OVCAR-5 ovarian, 105%; in the test on OVCAR-4 ovarian it was 105%; with SK-OV-3 ovarian, 104%; with IGROV1 ovarian, 107%; with OVCAR-3 ovarian it was 94.2%. Further, the growth in the test with HS 578T breast is 101%; in the test with NCI/ADR-RES ovarian it was 108%.
With `Cc1cc2nc(CO)[nH]c2cc1C`, the growth is 83% in the test with SK-MEL-2 melanoma; 112% with EKVX NSCLC; 105% with SN12C renal; 85.8% with UO-31 renal; 131% in the test with TK-10 renal; 105% with ACHN renal. Further, the growth in the test on CAKI-1 renal is 110%; in the test on A498 renal, 101%; with CCRF-CEM leukemia it was 93.6%; in the test on MOLT-4 leukemia, 103%; in the test on SR leukemia it was 122%; in the test with RPMI-8226 leukemia it was 87.9%. The growth in the test on OVCAR-8 ovarian was 101%; in the test with OVCAR-5 ovarian, 100%; with OVCAR-4 ovarian, 103%; in the test on SK-OV-3 ovarian, 108%; with IGROV1 ovarian it was 108%; in the test with OVCAR-3 ovarian, 105%. The growth is 151% with HS 578T breast and 107% in the test with NCI/ADR-RES ovarian.
With `O=[N+]([O-])c1cccc(C(F)(F)F)c1`, the growth was 116% in the test on SK-MEL-2 melanoma; 104% in the test on EKVX NSCLC; 95.1% with SN12C renal; 96.3% with UO-31 renal; 108% in the test with TK-10 renal; 102% in the test on ACHN renal. In addition, the growth in the test with CAKI-1 renal was 94.3%; in the test on A498 renal it was 98.4%; in the test on CCRF-CEM leukemia it was 96.2%; in the test with MOLT-4 leukemia, 102%; in the test on SR leukemia, 127%; in the test on RPMI-8226 leukemia, 107%. Moreover, the growth in the test on OVCAR-8 ovarian is 106%; in the test on OVCAR-5 ovarian, 97%; with OVCAR-4 ovarian it was 103%; with SK-OV-3 ovarian it was 106%; in the test on IGROV1 ovarian, 105%; with OVCAR-3 ovarian, 117%. For the same compound, the growth in the test on HS 578T breast was 103%; with NCI/ADR-RES ovarian it was 106%.
Consider `NCCC(=O)c1ccc(Cl)cc1`, for which the growth was 101% with SK-MEL-2 melanoma; 110% in the test with EKVX NSCLC; 108% with SN12C renal; 85.7% with UO-31 renal; 102% in the test on TK-10 renal; 121% with ACHN renal. Besides, the growth in the test on CAKI-1 renal is 101%; with A498 renal, 107%; in the test with CCRF-CEM leukemia, 103%; with MOLT-4 leukemia it was 89.6%; with SR leukemia it was 93.8%; in the test on RPMI-8226 leukemia, 110%. For the same compound, the growth with OVCAR-8 ovarian is 101%; in the test on OVCAR-5 ovarian, 118%; in the test with OVCAR-4 ovarian it was 110%; with SK-OV-3 ovarian, 95.7%; in the test on IGROV1 ovarian, 117%; in the test with OVCAR-3 ovarian, 105%. For the same compound, the values for the growth in the test with HS 578T breast and in the test with NCI/ADR-RES ovarian were 109% and 103%, respectively.
